Measured values reported in PubChem BioAssay.
Values without a mark were called inactive. How the calls were made is not given here.

target: Pantothenate synthetase (Mycobacterium tuberculosis (strain ATCC 25618 / H37Rv)) (UniProt P9WIL5); assay: Coupled enzyme confirmation of inhibitors against recombinant Mtb PanC (AID 375); details: coupled enzyme assay; at 10 µM, active compounds read high;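 further: 0% = full reaction with vehicle and 100% = no enzyme background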
Sequence (P9WIL5 whole entry, looked up): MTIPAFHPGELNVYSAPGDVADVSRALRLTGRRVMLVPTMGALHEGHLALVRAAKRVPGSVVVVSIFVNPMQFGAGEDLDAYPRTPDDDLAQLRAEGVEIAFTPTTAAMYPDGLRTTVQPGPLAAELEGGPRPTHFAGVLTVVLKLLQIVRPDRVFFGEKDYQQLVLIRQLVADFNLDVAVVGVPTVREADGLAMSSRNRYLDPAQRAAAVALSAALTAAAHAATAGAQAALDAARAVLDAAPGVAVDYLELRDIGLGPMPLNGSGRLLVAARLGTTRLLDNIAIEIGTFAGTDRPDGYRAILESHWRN

Row | SMILES | inhibition [%]
1 | CCCNC(=O)NS(=O)(=O)c1ccc(Cl)cc1 | 5
2 | COCn1c(COc2ccccc2)nc2ccccc21 | 0
3 | O=C(NCC1COc2ccccc2O1)c1ccc(NC(=O)c2ccco2)cc1 (stereo not drawn) | 0
4 | COc1ccc(S(=O)(=O)Nc2ccc(F)c(Cl)c2)cc1OC | 0
5 | CCOC(=O)CSc1nn(C)c(=S)s1 | 6
6 | O=c1[nH]c2cc3c(cc2cc1C(c1nnnn1Cc1ccccc1)N1CCCc2ccccc21)OCO3 (stereo not drawn) | 1
7 | Cc1cc(C)cc(-n2ccnc2SCC(=O)Nc2ccc3c(c2)OCCO3)c1 | 0
8 | O=C(CCn1c(=O)c2ccccc2n(CC(=O)NCCC2=CCCCC2)c1=O)NCc1ccco1 | 4
9 | CCc1ccccc1NC(=O)CSC1=C(C#N)C(c2ccc(O)c(OC)c2)C2=C(CCCC2=O)N1 (stereo not drawn) | 6
10 | Cc1c(C(=O)NC2CC2)oc2ccc(S(=O)(=O)N3CCCCCC3)cc12 | 0
11 | Cc1cc(Cl)ccc1OCCCC(=O)NO | 0
12 | COc1cc(C(=O)Nc2cccc(-c3nncn3C)c2)cc(OC)c1OC | 0
13 | CC(=O)c1coc2ccc(OCC(=O)O)cc12 | 0
14 | Cc1csc2ncc(C(=O)Nc3ccccc3Cl)c(=O)n12 | 3
15 | O=C(CS(=O)(=O)Cc1ccccc1)N1CCc2ccccc2C1 | 1
16 | Cc1ccc(NC(=O)c2ccco2)c(NC(=O)c2cccs2)c1 | 0
17 | CC1(C)NC(=O)N(CN2C(=O)NC(C)(C)C2=O)C1=O | 0
18 | O=C(O)C1CSC2c3ccccc3C(=O)N12 (stereo not drawn) | 0
19 | CN(C)c1cc(NC(=O)CN2CCOCC2)c2ccccc2n1 | 3
20 | CC(C)C12CN3CC(C(C)C)(CN(C1)C3c1ccc3c(c1)OCO3)C2=O (stereo not drawn) | 0
21 | COc1cc(OC)cc(C(=O)NCCN2CCOCC2)c1 | 0
22 | O=C(Nc1ccc(N2CCOCC2)cc1)c1cc2ccccc2o1 | 0
23 | COc1ccc(CCNC(=O)C2CCCN(c3nn4c(=O)cc(C)nc4s3)C2)cc1OC (stereo not drawn) | 0
